Compound activity: PubChem BioAssay, several laboratories
This is a sample that favours compounds with a hit; in the whole collection about 4.2% have one here.
Mtb betalactam: beta-lactam sensitization of Mtb H37Rv, H37Rv; M. tuberculosis H37Rv growth with meropenem, percent inhibition; inhibition, % at 25 µM; hit rate 0.27% among 330,000; call rule not given here;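 note: growth measured after seven days incubation then overnight dye step; 0% = bacteria only wells and 100% = bacteria with antibiotic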
GDH-TPI counter-1: GDH-TPI coupling enzyme inhibitors, primary screen, artefact control for M. tuberculosis FBA inhibitor project, biochemical, absorbance, full deck | GDH-TPI coupled enzyme counterscreen, NADH absorbance | inhibition, % at 4.8 µM | hit rate 1.2% among 360,000 | AID 588335, 2011;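 note: 0% = DMSO wells and 100% = wells lacking the enzyme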
FBA Mtb inh: Mtb FBA enzyme inhibitors, primary screen, biochemical, fluorescence, strain H37Rv. Fructose-bisphosphate aldolase (Mycobacterium tuberculosis (strain ATCC 25618 / H37Rv)), …. purified M. tuberculosis FBA, fluorescence read-out. inhibition, % at 1 µM. hit rate 2.3% among 360,000. AID 588726, 2011; in the data active = inhibition above about 27%;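 note: 0% = vehicle and 100% = reference inhibitor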
CCHF vOTU inh: CCHFV vOTU protease inhibitors, primary screen, biochemical, Pep-AMC substrate, fluorescence; inhibition, % at 11.5 µM; hit rate 0.55% among 370,000; AID 651958, 2012; note: 0% = vehicle wells with enzyme and 100% = no enzyme wells
RecA splice inh: Mtb RecA intein splicing inhibitors, primary screen, biochemical, fluorescence, HTS. Protein RecA (Mycobacterium tuberculosis (strain ATCC 25618 / H37Rv)), P9WHJ3. cell-free RecA intein splicing. inhibition, % (test concentration not listed). hit rate 0.75% among 290,000; in the data active = inhibition above about 30%; inconclusive = no clear call, values can overlap the other calls;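 note: 0% = vehicle wells and 100% = reference inhibitor control wells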
Target sequence (P9WHJ3 whole entry, looked up, canonical isoform): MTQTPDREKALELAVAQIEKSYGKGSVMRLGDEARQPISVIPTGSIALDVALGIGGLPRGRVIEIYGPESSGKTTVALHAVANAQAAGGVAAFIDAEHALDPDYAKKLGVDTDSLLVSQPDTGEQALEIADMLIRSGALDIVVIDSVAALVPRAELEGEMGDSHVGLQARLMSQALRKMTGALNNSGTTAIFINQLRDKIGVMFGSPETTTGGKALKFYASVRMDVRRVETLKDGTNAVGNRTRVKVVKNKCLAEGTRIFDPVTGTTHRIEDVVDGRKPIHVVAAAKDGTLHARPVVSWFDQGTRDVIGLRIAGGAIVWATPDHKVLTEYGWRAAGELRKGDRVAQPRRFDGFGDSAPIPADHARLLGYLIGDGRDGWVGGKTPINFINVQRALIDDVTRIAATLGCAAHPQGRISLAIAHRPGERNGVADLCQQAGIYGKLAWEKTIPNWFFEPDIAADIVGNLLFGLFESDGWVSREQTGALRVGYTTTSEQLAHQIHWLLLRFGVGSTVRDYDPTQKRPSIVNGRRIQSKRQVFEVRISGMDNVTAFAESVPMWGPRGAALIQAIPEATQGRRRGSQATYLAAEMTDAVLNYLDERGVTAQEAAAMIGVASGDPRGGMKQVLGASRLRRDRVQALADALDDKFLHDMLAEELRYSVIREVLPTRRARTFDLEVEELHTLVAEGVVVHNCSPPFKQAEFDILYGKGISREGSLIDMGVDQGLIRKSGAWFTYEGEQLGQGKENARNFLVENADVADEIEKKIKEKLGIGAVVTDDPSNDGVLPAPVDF
Mtb FBA confirm: M. tuberculosis aldolase blockers, biochemical, fluorescence, strain H37Rv, confirmation | shares compounds with FBA Mtb inh | purified M. tuberculosis FBA, fluorescence read-out | inhibition, % at 1 µM | hit rate 78% among 5,600 | AID 651616, 2012; in the data active = inhibition above about 27%;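 note: 0% = vehicle wells and 100% = reference inhibitor wells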
GDH-TPI counter-2: GDH-TPI coupling enzyme inhibitors, artefact control for M. tuberculosis FBA inhibitor project, biochemical, fluorescence, high throughput. shares compounds with FBA Mtb inh. GDH-TPI coupled enzyme counterscreen. inhibition, % at 1 µM. hit rate 81% among 5,600. AID 652141, 2013; in the data active = inhibition above about 10%
Starred values were filed as active, the others as inactive; ? = inconclusive; · = no result shown; + = active, no number. Cut-off read from the data, not from the text of the source, unless noted: active = inhibition above about 30%; inactive = the rest.

SMILES	Mtb betalactam	GDH-TPI counter-1	FBA Mtb inh	CCHF vOTU inh	RecA splice inh	Mtb FBA confirm	GDH-TPI counter-2
Cc1ccc(-n2c(SCC(=O)Nc3ccc(S(=O)(=O)Nc4cc(C)nc(C)n4)cc3)nnc2-c2cccs2)cc1	·	·	·	-2	·	·	·
Cc1nn2c(-c3ccccc3)c(-c3ccccc3)nc2[nH]c1=O	-4	17	8	6	-4	·	·
O=C(Nc1ccc2c(c1)OCO2)C1Cc2c(-c3ccc(Cl)cc3)ccnc2O1 (stereo unspecified)	·	0	0	-4	·	·	·
CN1CC=C(c2ccccc2)N(c2ccccc2)C1=O	·	·	·	4	·	·	·
CCCCn1c(=NC(=O)c2cccnc2)c(C(=O)OCC)cc2c(=O)n3ccccc3nc21	·	-12	56*	-38	-49	134*	91*
Cc1cc(C)c2c(N)c(C(=O)Nc3nccs3)sc2n1	-13	13	105*	-163	-129	151*	110*
COc1ccc2oc(C(=O)OCC(=O)NCCc3ccc(S(N)(=O)=O)cc3)c(C)c2c1	-2	8	38*	-30	·	+	184*
C=CCN1C(=O)[C@@H](CC(=O)N2CCC(c3ccccc3)CC2)[C@]2(C(=O)OCC)CCCCC/C=C/12	·	·	·	10	·	·	·
COc1ccccc1CC(=O)NCCN1C(=O)C2C3C=CC(C3)C2C1=O (stereo unspecified)	·	·	·	2	·	·	·
CN(C)c1ccc(-c2ccnc3c2CC(C)(C(=O)NCC2CC2)O3)cc1 (stereo unspecified)	·	25	35*	-31	·	+	164*
COc1ccc(CNS(=O)(=O)/C=C/c2cc(C)ccc2CNC(=O)OC(C)(C)C)cc1	·	·	·	12	·	·	·
CC1=CC(c2ccccc2)n2nc(N)nc2N1 (stereo unspecified)	-7	6	53*	-41	-26	40*	37*
CCOC(=O)C1CCN(C(=O)Cn2cnc3sc(C)c(S(=O)(=O)N4CCC(C)CC4)c3c2=O)CC1	-8	-2	78*	0	3	186*	143*
Cc1cc(C(=O)N/N=C/c2ccc3ccccc3c2)n[nH]1	1	23	5	5	-1	·	·
CCOC(=O)[C@]12CCCC=C1N(Cc1ccc(OC)cc1)C(=O)[C@@H]2CC(=O)NCc1ccccc1	·	·	·	3	·	·	·
CCN(CC)C(=O)CC[C@H]1CC[C@]2(CCCN(Cc3cccs3)C2)O1	·	·	·	-2	·	·	·
CC(C)c1nc(C(=O)N2CCCC(N3CCN(c4cccc(Cl)c4)CC3)C2)cs1 (stereo unspecified)	-1	-1	-1	6	-1	·	·
O=C(Nc1nc(-c2ccccc2)cs1)c1ccc2c(c1)S(=O)(=O)c1ccccc1C2=O	8	-2	84*	12	0	+	158*
CC1(C)Cc2nc3sc4c(N(CCO)CCO)nnnc4c3cc2CO1	-8	1	36*	-31	2	+	188*
Cc1cc2nc(/C=C/c3nc4cc(C)c(C)cc4[nH]3)[nH]c2cc1C	4	8	37*	-30	-12	150*	85*
N#CCC[C@H]1CC[C@]2(CCCN(Cc3ccccc3)C2)O1	·	·	·	-1	·	·	·
Cc1ccc(C2CCC3(CCC(=O)N3CCOC(=O)Nc3cccc(C#N)c3)CC2)cc1 (stereo unspecified)	·	·	·	7	·	·	·
CC(C)CNC(=O)OCc1cn(Cc2ccccc2)nn1	·	·	·	-7	·	·	·
CC1(C)CC(=O)C=C(Nc2ccccc2NC(=O)c2cc(Cl)ccc2F)C1	·	·	·	-1	·	·	·
Nc1nc(N)c2cc(Sc3ccc(Cl)cc3)ccc2n1	·	9	68*	-30	·	64*	59*
SMILES	Mtb betalactam	GDH-TPI counter-1	FBA Mtb inh	CCHF vOTU inh	RecA splice inh	Mtb FBA confirm	GDH-TPI counter-2
COC(=O)[C@]12C[C@H](CC(=O)NCc3ccccc3)C(=O)N(Cc3ccc4c(c3)OCO4)C1=C[C@H](C(C)C)O[C@@H]2C1CC1	·	·	·	15	·	·	·
CN(C)CCNC(=O)c1cccc2[nH]c(-c3ccncc3)nc12	·	12	35*	-10	·	22	20*
N#Cc1ccc(-c2nc3ccc(Cl)cn3c2Cc2cccc(F)c2)cc1	·	·	43*	-9	·	+	191*
O=C(/C=C\c1ccc2c(c1)OCO2)Nc1nnc(SCC(=O)OCc2ccccc2)s1	56	·	·	-14	-1	·	·
O=C(C1CCCN1S(=O)(=O)c1ccc(F)cc1)N1CCc2ccccc2C1 (stereo unspecified)	·	·	·	-2	·	·	·
COC(=O)c1cnn2c3c(c(C)nc12)CCCC3	4	2	74*	-20	·	130*	107*
CC(=O)OCC(=O)NCC1CCN(C(=O)C(=O)c2cc3ccccc3o2)CC1	·	·	·	6	·	·	·
O=c1oc2c(CN3CCOCC3)c(O)c(Cl)cc2c2c1CCC2	·	16	·	-232	·	·	·
COc1ccc(N/N=C(\C#N)C(N)=O)cc1	-3	20	-5	1	2	·	·
COc1cc(OC)cc(C(=O)NCCNc2nc3cc(C)cc(C)c3cc2C#N)c1	1	12	31*	-16	-2	-9	-4
COC(=O)Cn1c(=NC(=O)CN2C(=O)CCC2=O)sc2cc(S(N)(=O)=O)ccc21	6	1	-3	-12	2	·	·
c1ccc(-c2nc(-c3nccc4ccccc34)oc2-c2ccccc2)cc1	28	5	62*	7	-13	91*	52*
COc1ccc2c(c1)CCCN2C(=O)C1CCCN(S(=O)(=O)c2cccc3ccccc23)C1 (stereo unspecified)	·	·	·	3	·	·	·
CC(C)=CCOc1ccc2ccc(=O)oc2c1	-6	8	65*	-40	0	60*	50*
Cc1cc(C)n2ncc(C(=O)NCc3cccnc3)c2n1	-3	-1	42*	-14	2	43*	42*
CC(=O)NC(=O)c1ccc(-c2ccc(Cl)cc2)o1	96	21	78*	-19	-2	46*	56*
CNc1ccccc1C(=O)OCC(=O)Nc1ccc2c(c1)OCO2	3	2	53*	-56	-5	101*	69*
CC(=O)OCCN(CCCn1c(-c2ccncc2)nc2ccccc21)c1nc(CN2CCCCC2)cs1	-3	8	-1	12	-3	·	·
Cc1cc(/C=C2/C(=O)NN(c3ccccc3)C2=O)c(C)n1-c1ccc(O)cc1	9	16	-3	5	-6	·	·
CCCC(=O)N1CCN(c2nc(CC(C)C)c3c(c2C#N)CCC3)CC1	35	9	32*	-3	9	159*	120*
